Potency and affinity values are given separately. Unmarked numbers belong to inactive results.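 How the source made its calls: active means viability below 70% at one or more tested concentrations; inactive means viability above 70% at every concentration.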
test: Vero E6 cell cytotoxicity, SAR follow-up, cytotoxicity control for West Nile virus antiviral project, synthesized analogs (AID 2244); details: CellTiter-Glo luminescence, 72 h, stronger effect = lower value; at 40 µM unless noted

Row | SMILES | minimum viability
1 | CC1CC(C)CN(C(=O)CSc2nc3ccccc3c(=O)n2-c2ccc(F)cc2)C1 (stereo not given) | 74.6%
2 | COc1cccc(-n2c(SCC(=O)Nc3ccc4c(c3)CCC4)nc3ccccc3c2=O)c1 | 74.6%
3 | O=c1c2cccc(Cl)c2nc2n1CCC2 | 79.7% [at 5 µM]
4 | COc1ccc(NC(=O)CSc2nc3ccccc3c(=O)n2-c2ccc(F)cc2)cc1 | 70.1%
5 | O=[N+]([O-])c1ccc2c(c1)C(O)N1CCCC1=N2 (stereo not given) | 76.7% [at 0.078 µM]
6 | COc1ccccc1NC(=O)CSc1nc2ccccc2c(=O)n1-c1ccc(F)cc1 | 78.4%
7 | O=c1c2cc(I)ccc2nc2n1CCC2 | 72.6%
8 | CC1(O)c2cc(Br)ccc2N=C2CCCN21 (stereo not given) | 74.6% [at 0.156 µM]
9 | COc1ccc(-c2csc(N(C)C(=O)c3ccccc3Cl)n2)cc1 | 78.5%
10 | O=C(CSc1nc2ccccc2c(=O)n1-c1ccc(F)cc1F)Nc1ccc(N2CCOCC2)cc1 | 70.7%
11 | CC(=O)Nc1ccc2nc3n(c(=O)c2c1)CCC3 | 79.7% [at 0.625 µM]
12 | Nc1ccc2nc3n(c(=O)c2c1)CCC3 | 76.6%
13 | O=c1c2c(F)cccc2nc2n1CCC2 | 80.3% [at 2.5 µM]
14 | COc1ccc(-c2csc(N(CCCBr)C(=O)c3ccccc3Cl)n2)cc1 | 70.2%
15 | Cc1cccc2nc3n(c(=O)c12)CCC3 | 78.3% [at 0.625 µM]
16 | O=c1c2cc([N+](=O)[O-])ccc2nc2n1CCC2 | 78.7%
17 | CCOC(=O)C1(Cc2ccccc2C(F)(F)F)CCN(C2CCN(C(C)=O)CC2)CC1 | 87% [at 80 µM]
18 | Cc1ccc2nc3n(c(=O)c2c1)CCC3 | 76.4% [at 0.078 µM]
19 | c1ccc2c(c1)CN1CCCC1=N2 | 89.1% [at 20 µM]
20 | Cc1cccc2c(=O)n3c(nc12)CCC3 | 75.1% [at 0.078 µM]

— PubChem BioAssay AID2244 (Southern Research Specialized Biocontainment Screening …, 2010)
